Assay outcomes as filed in PubChem.
This is one part of a sample in which hits are shown more often than they occur.
12-LOX inh = ALOX12 (human) lipoxygenase inhibition; P18054; Potency, µM (doses to about 108 µM), for inactives: top-dose activity change, negative = inhibition, hits mostly inhibitors; purified 12hLO, xylenol orange hydroperoxide absorbance; hit rate 1.1% among 580,000; also: potency is read from the fitted curve at half-maximal effect
Target sequence (P18054 whole entry, looked up): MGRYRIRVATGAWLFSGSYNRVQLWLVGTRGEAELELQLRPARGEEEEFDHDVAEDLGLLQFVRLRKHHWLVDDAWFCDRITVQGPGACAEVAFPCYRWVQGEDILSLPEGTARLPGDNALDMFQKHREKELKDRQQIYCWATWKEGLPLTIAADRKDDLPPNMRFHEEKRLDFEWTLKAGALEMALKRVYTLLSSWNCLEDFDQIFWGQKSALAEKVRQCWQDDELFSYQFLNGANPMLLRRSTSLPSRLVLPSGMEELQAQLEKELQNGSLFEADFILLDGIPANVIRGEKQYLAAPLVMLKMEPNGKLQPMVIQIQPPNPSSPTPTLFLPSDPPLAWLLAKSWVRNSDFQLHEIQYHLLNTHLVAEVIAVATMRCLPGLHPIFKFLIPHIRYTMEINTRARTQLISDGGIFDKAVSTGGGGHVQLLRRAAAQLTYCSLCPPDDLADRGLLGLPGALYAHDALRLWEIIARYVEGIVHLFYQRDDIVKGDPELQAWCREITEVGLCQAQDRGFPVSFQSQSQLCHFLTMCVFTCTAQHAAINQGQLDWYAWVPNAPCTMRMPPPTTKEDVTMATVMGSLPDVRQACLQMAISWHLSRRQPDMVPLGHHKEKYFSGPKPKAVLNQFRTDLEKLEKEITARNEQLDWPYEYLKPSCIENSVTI
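Hydroperoxide product was detected by ferrous iron/xylenol orange as the 573 to 405 nm absorbance ratio. Arachidonic acid at 40 uM (final) was turned over for 30 min at room temperature by 150 nM human 12hLO, pH 7.0 Hepes buffer, after 15 min compound preincubation.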
TDP1 cell CPT = growth inhibition of DT40 Tdp1-/-;hTDP1 cells with camptothecin (screen for TDP1 inhibitors); chicken DT40 Tdp1-/-;hTDP1 cells + 20 nM CPT, ATP luminescence, 48 h; Potency, µM (series often up to 46.2 µM), for inactives: at the highest dose activity change, negative = growth inhibition, hits mostly inhibitors; hit rate 12% among 420,000; AID 686979; also: potency is read from the fitted curve at half-maximal effect; nearly all actives have a fitted effect of over 55% in size
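Chicken DT40 Tdp1-/- cells complemented with human TDP1, 400 cells/well, exposed to compounds plus 20 nM camptothecin for at least 48 h at 37 C; viability read as ATP content by CellTiter-Glo luminescence.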
HT1080NT lethal = kills 2HG-producing HT-1080-NT fibrosarcoma cells; HT-1080-NT fibrosarcoma viability, CellTiter-Glo ATP luminescence, 48 h; AID 686970; Potency, µM (series often up to 46.1 µM), for the others: at the highest dose activity, negative = less viability, actives largely listed as cytotoxic; hit rate 1.6% among 360,000;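 also: NT is the 2HG producing partner of a matched IDH1 knockdown line; potency is read from the fitted curve at half-maximal effect; 0% = DMSO-treated cells and -100% = media-only wells without cells; nearly all actives have a fitted effect of over 55% in size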
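Viability of the 2HG-overproducing fibrosarcoma line after 48 hours of compound exposure at 37 degrees C was determined by luminescence with CellTiter-Glo, and concentration-effect curves were then fitted and categorized.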
DT40 TDP1 no CPT = qHTS for Inhibitors of human tyrosyl-DNA phosphodiesterase 1 (TDP1): qHTS in cells in absence of CPT | DT40 Tdp1-/- hTDP1 cells, no CPT, ATP luminescence, 48 h | Potency, µM (top dose mostly 46.2 µM), for the others: top-dose activity change, negative = growth inhibition, most hits filed as inhibitors | hit rate 15% among 420,000; also: potency is read from the fitted curve at half-maximal effect; nearly all actives have a fitted effect of over 55% in size
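DT40 Tdp1-/-;hTDP1 cells, no CPT (DMSO vehicle only), 400 cells/well; compounds pin-transferred; ≥48 hr, 37 °C; CellTiter-Glo 30 min RT dark, luminescence read.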
IL1B secr inh = blocks inflammasome-driven IL-1 beta release. THP-1 LPS/ATP IL-1B secretion, AlphaLISA, 16 h; active compounds read low. activity change, % at 57.5 µM. hit rate 4.7% among 360,000; in the data active = activity change below about -50%; inconclusive = mostly about -30% to -49%
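THP-1 cells pretreated 1 hr with compounds (up to 57.5 uM final), then stimulated with LPS (250 ng/mL final) plus ATP (1.25 mM final); secreted IL-1B measured by AlphaLISA after 16 hr, decreased signal indicating inhibition.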
HT1080 IDH1KD tx = HT-1080 IDH1 knockdown cell toxicity (counter line). HT-1080 IDH1 knockdown viability, ATP luminescence, 48 h. Potency, µM (series often up to 46.1 µM), for the others: at the top dose activity, negative = toxicity, usual class: cytotoxic. hit rate 2% among 360,000. AID 686971;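 also: potency is read from the fitted curve at half-maximal effect; 0% = DMSO wells and -100% = cell-free medium wells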
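CellTiter-Glo luminescence after 48 h compound exposure at 37 degrees C of IDH1-knockdown HT-1080 cells in 5% FBS RPMI. %Activity scaled between DMSO wells and cell-free media wells, with curves fitted and assigned curve classes.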
An asterisk follows results filed as active; ? = inconclusive; / = no result shown; ! = a repeat was not active; [ ] = dose if it differs, or a comment. Unless noted, calls follow the shape of the dose curve; as a rule, active = well fitted curve in the direction sought with a large enough effect; inconclusive = small, poorly fitted or top-dose-only effect, or another doubt; inactive = no such curve, though single readings can be large; an effect the other way counts as inactive or inconclusive. Unless noted, % is scaled to controls: 0 for no effect and ±100 for the full control effect.

SMILES	12-LOX inh	TDP1 cell CPT	HT1080NT lethal	DT40 TDP1 no CPT	IL1B secr inh	HT1080 IDH1KD tx
COc1cccc(NC(=S)NCc2ccc3c(c2)cc(C)n3C)c1	?	-20%	-18%	16µM*	-28	-5%
Cc1ccc(C(=O)N2CCC3(CC2)NC(=O)N(c2ccc(F)cc2)N3)s1	2µM*	/	/	/	/	/
Cc1nn(-c2ccccc2)c(Cl)c1/C=C/C(=O)c1ccccc1	/	?	?	?	-95*	?
CCN(C(=O)COC(=O)CCCc1nc2ccccc2s1)c1c(N)n(Cc2ccccc2)c(=O)[nH]c1=O	10%	?	0%	?	8	0%
COc1cc(C2N=C(N)Nc3nc4ccccc4n32)ccc1OCCC(C)C (stereo unspecified)	?	23µM*	/	18µM*	/	/
COc1ccc(-c2nc(CSc3nncn4c3cc3occc34)c(C)o2)cc1	?	16µM*	/	23µM*	/	/
CC(=O)c1c(C)nc2ccc(Cl)cc2c1-c1ccccc1	-28%	/	/	/	/	/
CN(C)CCCN(C(=O)/C=C/c1cccs1)c1nc2c(F)cccc2s1	-24%	21µM*	?	21µM*	-105*	?
Cc1ccc(C(C)C)cc1O	3%[176 µM]	/	/	/	/	/
COc1ccc(Nc2c(CCc3ccccc3)nc3nc(C)cc(C)n23)cc1	18%	18µM*	?	13µM*	-8	?
COc1cc(C(=O)Nc2nnc(Cc3ccccc3)s2)cc(OC)c1OC	14%	-28%	?	?	10	10µM*
Cc1ccccc1/C=N/Nc1ccc(S(N)(=O)=O)cc1[N+](=O)[O-]	15%	/	/	/	/	/
COc1ccc2[nH]cc(CCNc3nc(-c4ccccc4CN(C)C)nc4ccccc34)c2c1	?	21µM*	/	21µM*	/	/
Cc1cccc(C(=O)N2CCC3(CC2)CC(CC(=O)NC2CC2)CCO3)c1 (stereo unspecified)	18%	/	/	/	/	/
C#CCOCCOCCOCCNc1nc(N2CCN(C(=O)CCCCCCCCCCNC(=O)Cn3cc(C[C@@H](C)O)nn3)CC2)nc(N2CCN(C(=O)CCCCCCCCCCNC(=O)[C@H](CCCCN)n3cc(CCCC(=O)O)nn3)CC2)n1	?	?	24%	1%	?	2%
CC(=O)Nc1ccc(C2(C(=O)N3CCN(c4ccccn4)CC3)CCCCC2)cc1	18%	/	/	/	/	/
CC(=O)c1ccc(N2CCN(c3ncnc4onc(-c5ccc(Cl)cc5)c34)CC2)cc1	-23%	23µM*	/	16µM*	/	/
C=CCn1c(O)c(N=Nc2nc3ccccc3c(=O)n2-c2ccccc2)c2ccccc21	9%	-30%	0%	12µM*	24	-11%
COc1ccc(NCc2cc3cc4c(cc3n(CC(=O)Nc3ccc(F)cc3F)c2=O)OCO4)cc1	13%	6.5µM*	/	15µM*	/	/
O=C(c1ccncc1)N1CCC2(CC1)CN(c1ccncc1)C2	?	2%	/	-12%	/	/
Cc1cccc(C(=O)N(CCc2ccccc2)Cc2ccccc2)c1[N+](=O)[O-]	133%	10µM*	?	7.3µM*	0	?
COCCC(=O)N1CCC2(CC1)CC(N(C(=O)c1ccccc1)C1CC1)CCO2 (stereo unspecified)	51%	/	/	/	/	/
Cc1c(N=C2NN=C(c3c[nH]c4ccccc34)CS2)c(=O)n(-c2ccccc2)n1C	-1%	-3%	-6%	3%	2	-2%
Cc1ccc(NC(=O)CN(C)C(=O)COC(=O)/C=C/c2cccs2)cc1	-6%	14%	1%	-23%	-97*	5%
CCOC(=O)c1cc2c(=O)n3ccccc3nc2n(CC(C)C)c1=NC(=O)COc1ccc(Cl)cc1	-26%	?	/	?	/	/
SMILES	12-LOX inh	TDP1 cell CPT	HT1080NT lethal	DT40 TDP1 no CPT	IL1B secr inh	HT1080 IDH1KD tx
NS(=O)(=O)c1ccc(NC(=S)N2CCN(Cc3ccc4c(c3)OCO4)CC2)cc1	1%	?	2%	?	13	-5%
CCOc1ccc(N(CC(=O)Nc2ccccc2OCC)S(=O)(=O)c2c(C)noc2C)cc1	1%	5.2µM*	2.3µM*	3.3µM*	53	2.3µM*
O=C(CCc1nc2ccccc2c(=O)[nH]1)NCCN1C(=O)S/C(=C\c2ccc(Cl)cc2Cl)C1=O	?	8.2µM*	-29%	4.6µM*	17	?
NC(=O)C1CCN(c2ccc(S(=O)(=O)N3CCC(Cc4ccccc4)CC3)cn2)CC1	-5%	?	1%	13µM*	-1	-3%
COc1ccc(N2C(N)=NC(N)=NC23CCCC3)cc1	25%	?	5%	1.5µM*	3	2%
CC(C)C(=O)Nc1nc2cc3c(cc2s1)OCO3	-2%	5.2µM*	6%	4.6µM*	19	6%
COc1ccc2oc(=O)c(C(=O)Nc3ccccc3OC)cc2c1	3%	/	/	/	/	/
O=C(COc1ccc(F)cc1)NCCc1noc(-c2ccncc2)n1	39%	/	/	/	/	/
CCc1ccc(-n2nc3ccc(NC(=O)c4ccc5c(c4)OCO5)cc3n2)cc1	-15%	21µM*	-24%	?	8	?
O=C(Nc1ccc(O)cc1)/C(=C\C=C\c1ccccc1)NC(=O)c1ccccc1	0%	?	0%	16µM*	-5	-1%
Cc1ccc(N2CCN(C(=O)c3nn(C)c4c3CS(=O)(=O)c3ccccc3-4)CC2C)cc1 (stereo unspecified)	-21%	21µM*!	3%	?	-29	2%
CCOc1ccc([C@@H]2CC=C(C(=O)O)[C@H](c3cccc(Cl)c3)N2S(=O)(=O)c2ccc(C)cc2)cc1	?	?	4%	?	40	12%
CCCc1[nH]nc2c1C(/C(C)=C/c1ccccc1)C(C#N)=C(N)O2 (stereo unspecified)	-16%	?	?	-27%	-94*	0%[9.24 µM]
